This is a sample that favours compounds with a hit; in the whole collection about 13% have one here.
HCV inhibitor: inhibitors of hepatitis C virus infection. Huh7.5.1 HCVcc-Cre infection, luciferase reporter, 44 h. Potency, µM (highest dose often 41.8 µM), inactives show top-dose activity change, negative = inhibition, hits mostly inhibitors. AID 651820. 340,000 tested, 3.4% active; active = well fitted inhibition curve with a large enough effect; inconclusive = small, poorly fitted or top-dose-only effect, or another doubt; inactive = no such curve, though single readings can be large or run the other way; note: potency is the fitted concentration of half-maximal effect; % is set by controls: 0 for no effect and ±100 for the full control effect
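1,000 cells/well; 4 h culture; + compound; + HCVcc-Cre (~0.5 moi); 44 h; luciferase substrate, RT 15 min; read 15 sec.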
Shiga toxin inh: Shiga toxin inhibition. Vero cells, Shiga toxin protein synthesis inhibition reporter. inhibition, % at 38.7 µM. 290,000 tested, 9.2% active. AID 2315; in the data active = inhibition mostly above about 28%, no sharp cut-off; inactive = mostly below about 43%; note: 0% is about no effect
LASV entry inh: inhibitors of Lassa virus binding or cell entry; Potency, µM (titrated, usually from 37.9 µM), for the others: top-dose activity change, negative = inhibition, hits mostly inhibitors; AID 540256; 300,000 tested, 1.2% active; Lassa virus pseudotype entry inhibition, cell reporter; calls by dose curve; tested in HEK293 cells; note: potency is the fitted concentration of half-maximal effect; % is set by controls: 0 for no effect and ±100 for the full control effect; nearly all actives have a fitted effect of over 50% in size
FMDV antiviral: blocks foot and mouth disease virus; AID 1159524; FMDV antiviral cell-based qHTS; 410,000 tested, 1.2% active; Potency, µM (top dose mostly 57.9 µM), for inactives: at the highest dose activity change, negative = inhibition, most hits filed as inhibitors; calls by dose curve; tested in HEK293T cells; note: read-out not given here; potency is the fitted concentration of half-maximal effect; % is set by controls: 0 for no effect and ±100 for the full control effect; nearly all actives have a fitted effect of over 45% in size
Marburg entry inh: inhibitors of Marburg virus binding or cell entry; Marburg virus pseudotyped entry inhibition, cell reporter; Potency, µM (series often up to 37.8 µM), for inactives: at the highest dose activity change, negative = inhibition, hits mostly inhibitors; 300,000 tested, 1.8% active; AID 540276; calls by dose curve; tested in HEK293 cells; note: potency is the fitted concentration of half-maximal effect; % is set by controls: 0 for no effect and ±100 for the full control effect
Cycloheximide cs: counter-screen hit for Shiga toxin inhibitors, cycloheximide; max response, %; cell reporter, cycloheximide protein synthesis inhibition counterscreen; AID 2314; 300,000 tested, 12% active; in the data active = max response mostly above about 13%, no sharp cut-off; inactive = mostly below about 14%; note: read at 38.3 µM for the half of the compounds with a filed dose; 0% is about no effect
The depositor's hits bear a star; [ ] = another dose, or the depositor's remark.

Results for Cc1ccccc1CSCc1nc2ccccc2[nH]1 ?
HCV inhibitor: inconclusive; Shiga toxin inh: 39*; LASV entry inh: inconclusive; FMDV antiviral: 5%; Marburg entry inh: inconclusive; Cycloheximide cs: 32*

How did COc1ccccc1C(CCNS(=O)(=O)c1ccc(C)cc1)c1ccco1 (centres undefined) do in these assays?
HCV inhibitor: inconclusive; Shiga toxin inh: 5; FMDV antiviral: 18%; Marburg entry inh: -8%; Cycloheximide cs: 6

How did S=C(NN=Cc1ccc2c(c1)OCO2)NN=Cc1ccc2c(c1)OCO2 do in these assays?
HCV inhibitor: -4%; LASV entry inh: inconclusive; FMDV antiviral: 17%; Marburg entry inh: inconclusive

Results for Cc1ccc(N(C(C)C(=O)N2CCN(Cc3ccccc3)CC2)S(C)(=O)=O)cc1 (centres undefined) ?
HCV inhibitor: inconclusive; LASV entry inh: -24%; FMDV antiviral: inconclusive; Marburg entry inh: -22%; Cycloheximide cs: 4

How did CC1CCN(S(=O)(=O)c2ccc3c(c2)oc(=O)n3CC(=O)N2c3ccccc3CC2C)CC1 (centres undefined) do in these assays?
HCV inhibitor: 13µM*; Shiga toxin inh: 0; FMDV antiviral: 0%; Marburg entry inh: 3%; Cycloheximide cs: -1

Results for COc1ccc(/C=C/C(=O)N2CCN(c3ccccn3)CC2)cc1 ?
HCV inhibitor: 18%; Shiga toxin inh: 30*; FMDV antiviral: -2%; Cycloheximide cs: 24*

How did Nc1nc2c(c3c1c(=O)oc1ccccc13)CCCCC2 do in these assays?
HCV inhibitor: 4%; Shiga toxin inh: -31; LASV entry inh: 16%; FMDV antiviral: -19%; Marburg entry inh: 9%; Cycloheximide cs: -9

How did O=C1OCCC1Sc1nnc(-c2cccs2)n1Cc1ccccc1 (centres undefined) do in these assays?
HCV inhibitor: 22%; Shiga toxin inh: -9; LASV entry inh: 2%; FMDV antiviral: -3%; Marburg entry inh: inconclusive; Cycloheximide cs: 10

How did CCC(C)NC(=O)c1ccc(NS(=O)(=O)c2ccc3[nH]c(=O)[nH]c3c2)cc1 (centres undefined) do in these assays?
HCV inhibitor: 2%; Shiga toxin inh: 13*; LASV entry inh: -11%; FMDV antiviral: -17%; Marburg entry inh: -9%; Cycloheximide cs: 28

What do the screens show for `Cc1cccc(NC(=O)c2cc(-c3cc(Cl)ccc3O)n[nH]2)c1`?
HCV inhibitor: -10%; Shiga toxin inh: 76*; LASV entry inh: inconclusive; FMDV antiviral: 53%; Marburg entry inh: inconclusive; Cycloheximide cs: 37*

What do the screens show for `CCOC(=O)c1c(N)c(C#N)c2n1CCCCC2`?
HCV inhibitor: -15%; Shiga toxin inh: -6; LASV entry inh: 3%; FMDV antiviral: -4%; Marburg entry inh: -3%[46.1 µM]; Cycloheximide cs: -3

What do the screens show for `COc1ccc2nc(NC(=O)c3ccc(-n4nc(C)cc4C)cc3)sc2c1`?
HCV inhibitor: -19%; Shiga toxin inh: -16; LASV entry inh: -18%; FMDV antiviral: -12%; Marburg entry inh: -26%; Cycloheximide cs: -3

How did N/C(=N\OC(=O)CCCc1ccccc1)c1ccccc1Cl do in these assays?
HCV inhibitor: 5%; Shiga toxin inh: 48; LASV entry inh: 11%[46.1 µM]; FMDV antiviral: 40%; Marburg entry inh: inconclusive; Cycloheximide cs: 33*

Results for CC(NCc1ccc(S(N)(=O)=O)cc1)C(=O)Nc1cc([N+](=O)[O-])ccc1Cl (centres undefined) ?
HCV inhibitor: inconclusive; Shiga toxin inh: 20; LASV entry inh: 8%; FMDV antiviral: -21%; Marburg entry inh: -28%[46.1 µM]; Cycloheximide cs: -3

How did c1ccc2c(c1)CCN(C1CCCCC1)C2 do in these assays?
HCV inhibitor: 4%; Shiga toxin inh: -15; FMDV antiviral: -11%; Cycloheximide cs: -3

What do the screens show for `O=C(CN1C(=O)C2C3C=CC(C3)C2C1=O)NCCN1CCCc2ccccc21` (centres undefined)?
HCV inhibitor: 11%; Shiga toxin inh: -2; LASV entry inh: 15%; FMDV antiviral: 3%; Marburg entry inh: -12%; Cycloheximide cs: 7

What do the screens show for `C/C(=N\O)c1ccc2[nH]ccc2c1`?
HCV inhibitor: 0%; Shiga toxin inh: 38; LASV entry inh: -6%; FMDV antiviral: 46%; Marburg entry inh: inconclusive; Cycloheximide cs: 15*

How did COC(=O)[C@]1(C)N[C@H](CN(C)C(=O)c2ccc(F)cc2)[C@@H]2C(=O)N(C)C(=O)[C@@H]21 do in these assays?
HCV inhibitor: inconclusive; FMDV antiviral: 7%

What do the screens show for `NNc1nc2sc3c(c2c(=O)n1-c1ccccc1)CCCC3`?
HCV inhibitor: -2%; Shiga toxin inh: 75; LASV entry inh: -18%[46.1 µM]; FMDV antiviral: -9%; Marburg entry inh: 4%[46.1 µM]; Cycloheximide cs: 23*

Bioassay records from PubChem BioAssay.
